IDE exosite inh: exo-site inhibitors of human IDE, primary screen, biochemical, fluorescence anisotropy, probe displacement | hit rate 6.3% among 17,000 | AID 1259349, 2017 | z-score at 20 µM | purified IDE, FL-6b probe fluorescence polarization; active compounds read low | Insulin-degrading enzyme (Homo sapiens), P14735;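 active = z-score of -3 or lower, meaning strong loss of probe binding signal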;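 also: His-tagged human IDE residues 42-1019 made in E. coli with 30 nM FL-6b probe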
Target sequence (P14735 42-1019 limits assumed): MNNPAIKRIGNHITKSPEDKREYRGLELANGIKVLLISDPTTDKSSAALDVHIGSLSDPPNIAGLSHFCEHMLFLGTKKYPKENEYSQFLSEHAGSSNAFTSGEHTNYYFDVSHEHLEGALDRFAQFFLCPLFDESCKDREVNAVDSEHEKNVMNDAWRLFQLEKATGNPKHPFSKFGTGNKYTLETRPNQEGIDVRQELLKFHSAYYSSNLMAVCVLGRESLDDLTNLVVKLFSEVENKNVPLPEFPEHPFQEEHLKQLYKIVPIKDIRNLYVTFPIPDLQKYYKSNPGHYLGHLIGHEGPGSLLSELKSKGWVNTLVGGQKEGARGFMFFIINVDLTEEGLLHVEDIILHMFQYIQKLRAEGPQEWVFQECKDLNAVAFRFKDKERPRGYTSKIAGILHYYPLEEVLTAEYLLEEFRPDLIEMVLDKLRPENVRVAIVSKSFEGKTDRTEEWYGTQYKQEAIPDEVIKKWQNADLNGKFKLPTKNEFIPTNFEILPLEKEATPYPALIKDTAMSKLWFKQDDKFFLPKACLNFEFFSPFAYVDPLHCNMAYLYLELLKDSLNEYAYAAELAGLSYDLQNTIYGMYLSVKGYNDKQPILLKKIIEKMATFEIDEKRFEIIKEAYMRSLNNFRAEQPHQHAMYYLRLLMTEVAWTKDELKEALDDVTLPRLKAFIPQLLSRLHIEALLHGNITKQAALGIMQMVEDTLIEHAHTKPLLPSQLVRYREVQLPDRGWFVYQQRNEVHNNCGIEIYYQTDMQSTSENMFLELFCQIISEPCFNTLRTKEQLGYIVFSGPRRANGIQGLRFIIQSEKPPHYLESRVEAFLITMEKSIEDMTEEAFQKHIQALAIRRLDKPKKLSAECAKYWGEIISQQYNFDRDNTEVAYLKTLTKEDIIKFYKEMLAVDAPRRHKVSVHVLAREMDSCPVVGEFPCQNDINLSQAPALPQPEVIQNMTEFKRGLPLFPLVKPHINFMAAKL
Numbers without * were called inactive; ! = not active in a repeat. The entries come from a sample that favours hits as a whole.

How did Cc1ccc(-c2ccc([C@H]3[C@H](CO)N4C(=O)CN(C(=O)CN5CCOCC5)C[C@@H]34)cc2)cc1 do in these assays?
IDE exosite inh: 0.804

What do the screens show for `C[C@H](CO)N1C[C@H](C)[C@H](CN(C)Cc2ccc(Oc3ccccc3)cc2)Oc2ccc(N(C)C)cc2C1=O`?
IDE exosite inh: -4.24*

Results for CCCNC(=O)N1CC(=O)N2[C@H](C1)[C@H](c1ccc(C#Cc3ccc(F)cc3)cc1)[C@@H]2CO ?
IDE exosite inh: 2.64

What do the screens show for `O=C(C1CCC1)N1CC(=O)N2[C@H](CO)[C@@H](c3ccc(-c4cccnc4)cc3)[C@H]2C1`?
IDE exosite inh: 1.65

How did CCC(=O)N1[C@H](CO)[C@@H](c2ccccc2)C12CN(C(=O)c1ccncc1)C2 do in these assays?
IDE exosite inh: 1.2

How did O=C(Cc1ccccc1)N1CC(=O)N2[C@@H](CO)[C@H](c3ccc(C#CCc4ccccc4)cc3)[C@@H]2C1 do in these assays?
IDE exosite inh: -1.33

How did COc1cccc(-c2ccc([C@@H]3[C@@H](C#N)N(C(=O)Cc4ccncc4)[C@@H]3CO)cc2)c1 do in these assays?
IDE exosite inh: -10*

How did OC[C@H]1[C@H](c2ccc(Br)cc2)[C@@H]2CN(Cc3cncnc3)CCCCN12 do in these assays?
IDE exosite inh: 2.8

How did C[C@H](CO)N1C[C@H](C)[C@H](CN(C)C(=O)CN2CCOCC2)Oc2ncc(-c3ccncc3)cc2C1=O do in these assays?
IDE exosite inh: -1.05

Results for COCC(=O)N1CCCCN2[C@H](CO)[C@H](c3ccc(-c4ccccc4)cc3)[C@H]2C1 ?
IDE exosite inh: -0.281

Results for O=C(NC1CCCCC1)N1CC(=O)N2[C@@H](CO)[C@H](c3ccc(/C=C/c4ccccc4)cc3)[C@@H]2C1 ?
IDE exosite inh: -7.36*

What do the screens show for `CC(C)C#Cc1ccc([C@@H]2[C@H](CO)N3C(=O)CN(C(=O)c4ccccn4)C[C@@H]23)cc1`?
IDE exosite inh: -0.0848

How did OC[C@@H]1[C@H](c2ccc(-c3ccccc3)cc2)[C@H]2CN(Cc3cncnc3)CCCCN12 do in these assays?
IDE exosite inh: 0.118

What do the screens show for `COc1ccccc1C#Cc1ccc([C@H]2[C@@H](C#N)N(C(=O)C3CCC3)[C@H]2CO)cc1`?
IDE exosite inh: -4.87*

What do the screens show for `COc1ccccc1-c1ccccc1[C@H]1[C@@H](C#N)N(C(=O)CN(C)C)[C@@H]1CO`?
IDE exosite inh: 0.32

How did COc1cccc(S(=O)(=O)N(C)C[C@@H]2OCc3ccccc3-c3c(n(C)c4ccccc34)C(=O)N([C@@H](C)CO)C[C@@H]2C)c1 do in these assays?
IDE exosite inh: -0.39

Results for Cc1ccccc1-c1ccc([C@H]2[C@@H](CO)N3CCCCN(C(=O)Nc4ccccc4)C[C@@H]23)cc1 ?
IDE exosite inh: -1.37

How did O=C(C1CCOCC1)N1CC(=O)N2[C@H](CO)[C@H](c3ccc(-c4ccccc4F)cc3)[C@@H]2C1 do in these assays?
IDE exosite inh: -1.71

Results for C/C=C/c1ccc(C2[C@H]3CNC[C@@H]2N3C(=O)Nc2ccccc2Cl)cc1 (stereo not given in full) ?
IDE exosite inh: 0.32

What do the screens show for `COCC(=O)N1CC(=O)N2[C@H](CO)[C@@H](c3ccc(C#Cc4cccnc4)cc3)[C@H]2C1`?
IDE exosite inh: 0.859

What do the screens show for `c1cc(-c2ccc(C3[C@H]4CNC[C@@H]3N4CC3CCCCC3)cc2)ccn1` (stereo not given in full)?
IDE exosite inh: 1.83

Results for COc1cccc(-c2ccc([C@@H]3[C@H]4CN(C(=O)C5CC5)CC(=O)N4[C@H]3CO)cc2)c1 ?
IDE exosite inh: -10.5*

Results for O=C(C1CCOCC1)N1CC(=O)N2[C@@H](CO)[C@@H](c3ccc(Br)cc3)[C@@H]2C1 ?
IDE exosite inh: 1.4

Results for O=C(Nc1ccccc1F)N1CC(=O)N2[C@H](CO)[C@@H](c3ccc(C#Cc4ccc(F)cc4)cc3)[C@@H]2C1 ?
IDE exosite inh: 4.46

Results for COCC(=O)N1C[C@H](C)[C@@H](OC)CN(C)C(=O)c2ccc(NC(=O)Nc3cccc(F)c3)cc2OC[C@@H]1C ?
IDE exosite inh: 0.177

How did Cc1ccccc1-c1ccc([C@@H]2[C@@H](CO)N3CCCCN(CC4CC4)C[C@H]23)cc1 do in these assays?
IDE exosite inh: -6.79*

How did COc1ccc(S(=O)(=O)N(C)C[C@@H]2OCCCC[C@@H](C)Oc3ccc(NC(=O)Cc4ccccc4)cc3C(=O)N([C@@H](C)CO)C[C@H]2C)cc1 do in these assays?
IDE exosite inh: 0.824

Results for C[C@@H]1CN([C@@H](C)CO)C(=O)CCCn2nncc2CO[C@@H]1CN(C)C(=O)c1cc(-c2ccccc2)on1 ?
IDE exosite inh: -0.691

Results for N#C[C@@H]1[C@@H](c2ccc(-c3cccc(F)c3)cc2)[C@H](CO)N1C(=O)c1cccnc1 ?
IDE exosite inh: 0.156

How did Cc1cccc(-c2ccc(C3[C@@H]4CN(C(=O)C5CCCCC5)C[C@H]3N4)cc2)c1 (stereo not given in full) do in these assays?
IDE exosite inh: -5.42*!

How did CO[C@H](CN(C)Cc1cc(F)ccc1F)[C@@H](C)CN(C(=O)Nc1ccc(C(F)(F)F)cc1)[C@H](C)CO do in these assays?
IDE exosite inh: -0.837

How did CC(=O)N1CCCCN2[C@@H](CO)[C@H](c3ccc(-c4cccc(C)c4)cc3)[C@@H]2C1 do in these assays?
IDE exosite inh: -3.2*

How did COc1ccc2c3c(n(C)c2c1)[C@H](CO)N(S(=O)(=O)c1ccc(C)cc1)CC31CCN(C)CC1 do in these assays?
IDE exosite inh: -1.49

How did CCS(=O)(=O)N1CCCCN2[C@@H](CO)[C@H](c3ccc(C#Cc4ccccc4OC)cc3)[C@@H]2C1 do in these assays?
IDE exosite inh: -5.88*

Results for CCc1csc(N2[C@H](C#N)[C@H](c3ccc(C4=CCCC4)cc3)[C@@H]2CO)n1 ?
IDE exosite inh: 2.49

How did CN1C(=O)c2cc(NC(=O)c3cscn3)ccc2OC[C@@H]2O[C@H](CC(=O)NCc3ccc(Cl)c(Cl)c3)CC[C@H]21 do in these assays?
IDE exosite inh: -1.12

What do the screens show for `N#C[C@@H]1[C@H](c2ccccc2-c2cccc(F)c2)[C@@H](CO)N1C(=O)C1CCC1`?
IDE exosite inh: 2.47

Results for O=C(NC1CCCC1)N1CC(=O)N2[C@H](C1)[C@@H](c1ccc(-c3cccnc3)cc1)[C@@H]2CO ?
IDE exosite inh: -5.77*

How did COc1cccc(C(=O)Nc2ccc3c(c2)C(=O)N(C)[C@@H]2CC[C@@H](CC(=O)N[C@@H](C)c4ccccc4)O[C@@H]2CO3)c1 do in these assays?
IDE exosite inh: 0.594

Results for Cc1cccc(S(=O)(=O)N2C[C@@H]3N[C@H](C2)C3c2ccc(-c3ccccc3F)cc2)c1 (stereo not given in full) ?
IDE exosite inh: 2.53

How did O=C(Nc1ccccc1F)N1CCCCN2[C@H](CO)[C@@H](c3ccc(C#Cc4cccnc4)cc3)[C@H]2C1 do in these assays?
IDE exosite inh: -2.06

How did COc1cccc(-c2ccc([C@@H]3[C@@H](CO)N4C(=O)CN(C(=O)C5CCC5)C[C@@H]34)cc2)c1 do in these assays?
IDE exosite inh: -11.8*

Results for COc1ccc(S(=O)(=O)Nc2ccc3c(c2)CC(=O)N([C@H](C)CO)C[C@@H](C)[C@H](CN(C)C(=O)Nc2c(C)noc2C)O3)cc1 ?
IDE exosite inh: 0.888

Results for N#Cc1ccc(-c2ccc(C3[C@@H]4CN(C(=O)c5ccncc5)C[C@H]3N4)cc2)cc1 (stereo not given in full) ?
IDE exosite inh: -0.564

Results for CN(C)CC(=O)N1CCCCN2[C@H](CO)[C@H](c3ccc(-c4ccccc4)cc3)[C@H]2C1 ?
IDE exosite inh: 2.26

Results for COc1ccccc1NC(=O)N[C@@H]1CC[C@@H](CCNS(=O)(=O)c2ccc(Cl)cc2)O[C@H]1CO ?
IDE exosite inh: 0.0602

How did Cc1ccccc1-c1ccc([C@H]2[C@@H](CO)N3C(=O)CN(C(=O)c4ccccn4)C[C@@H]23)cc1 do in these assays?
IDE exosite inh: -11.5*
